Screening data as filed in PubChem.
A selection: hits, their analogues and other compounds. The true share with any hit is near 8.7%.
G9a block: inhibitors of human histone lysine methyltransferase G9a | Q96KQ7 | G9a H3K9 monomethylation, AlphaScreen, 2 h | Potency, µM (titrated, usually from 102 µM), without a hit: at the highest dose activity, negative = inhibition, usual class: inhibitors | 350,000 tested, 8.8% active; also: % is scaled to controls: 0 for no effect and ±100 for the full control effect; nearly all actives have a fitted effect of over 75% in size
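Chemiluminescent proximity detection of H3K9 monomethylation, read after 10 min bead incubation in the dark. Reaction: 20 nM G9a, 500 nM biotin-H3K9 peptide, 20 uM SAM cofactor, 2 h, room temperature, following 15 min enzyme-compound preincubation.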
HP1b binding inh: HP1-beta chromodomain-methylated histone interaction inhibition. P83916. AlphaScreen HP1-beta / biotin-H3K9me3 peptide binding. Potency, µM (highest dose often 114 µM), for inactives: top-dose activity change, negative = inhibition, hits mostly inhibitors. 390,000 tested, 0.56% active; also: nearly all actives have a fitted effect of over 70% in size
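HP1-beta protein (50 nM final) preincubated 30 min at room temperature with biotinylated H3(1-18)K9me3 peptide (50 nM) in PBS pH 7.4, 0.01% Tween-20, then compound added for 30 min. AlphaScreen streptavidin donor/nickel chelate acceptor beads (10 ug/mL final), 30 min dark, luminescence read.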
Sfp inh: Sfp phosphopantetheinyl transferase inhibition; Potency, µM, without a hit: largest response in the series, negative = inhibition, hits mostly inhibitors; 310,000 tested, 3.5% active; Biochemical Sfp PPTase activity, qHTS; Q9F4F7; AID 1490;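 also: the enzyme is Sfp with the accession as filed and its product quenches rhodamine fluorescence; 0% = enzyme reaction without inhibitor and -100% = no enzyme wells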
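After 15 min at room temperature with compound, 15 nM Sfp received 5 uM rhodamine-CoA plus 12.5 uM BHQ-2-ybbR (50 mM Hepes pH 7.6, 10 mM MgCl2). Rate came from the fluorescence difference over 30 min, ex 525/em 598 nm.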
JMJD2A Tudor: JMJD2A Tudor domain (human) inhibition; O75164; AlphaScreen JMJD2A-Tudor / H3K4me3 peptide binding; Potency, µM (titrated, usually from 114 µM), inactives show at the top dose activity change, negative = inhibition, hits mostly inhibitors; 390,000 tested, 4.4% active; AID 504339; also: % is scaled to controls: 0 for no effect and ±100 for the full control effect; nearly all actives have a fitted effect of over 50% in size
Target sequence (O75164 whole entry, looked up, the tested form may be a part): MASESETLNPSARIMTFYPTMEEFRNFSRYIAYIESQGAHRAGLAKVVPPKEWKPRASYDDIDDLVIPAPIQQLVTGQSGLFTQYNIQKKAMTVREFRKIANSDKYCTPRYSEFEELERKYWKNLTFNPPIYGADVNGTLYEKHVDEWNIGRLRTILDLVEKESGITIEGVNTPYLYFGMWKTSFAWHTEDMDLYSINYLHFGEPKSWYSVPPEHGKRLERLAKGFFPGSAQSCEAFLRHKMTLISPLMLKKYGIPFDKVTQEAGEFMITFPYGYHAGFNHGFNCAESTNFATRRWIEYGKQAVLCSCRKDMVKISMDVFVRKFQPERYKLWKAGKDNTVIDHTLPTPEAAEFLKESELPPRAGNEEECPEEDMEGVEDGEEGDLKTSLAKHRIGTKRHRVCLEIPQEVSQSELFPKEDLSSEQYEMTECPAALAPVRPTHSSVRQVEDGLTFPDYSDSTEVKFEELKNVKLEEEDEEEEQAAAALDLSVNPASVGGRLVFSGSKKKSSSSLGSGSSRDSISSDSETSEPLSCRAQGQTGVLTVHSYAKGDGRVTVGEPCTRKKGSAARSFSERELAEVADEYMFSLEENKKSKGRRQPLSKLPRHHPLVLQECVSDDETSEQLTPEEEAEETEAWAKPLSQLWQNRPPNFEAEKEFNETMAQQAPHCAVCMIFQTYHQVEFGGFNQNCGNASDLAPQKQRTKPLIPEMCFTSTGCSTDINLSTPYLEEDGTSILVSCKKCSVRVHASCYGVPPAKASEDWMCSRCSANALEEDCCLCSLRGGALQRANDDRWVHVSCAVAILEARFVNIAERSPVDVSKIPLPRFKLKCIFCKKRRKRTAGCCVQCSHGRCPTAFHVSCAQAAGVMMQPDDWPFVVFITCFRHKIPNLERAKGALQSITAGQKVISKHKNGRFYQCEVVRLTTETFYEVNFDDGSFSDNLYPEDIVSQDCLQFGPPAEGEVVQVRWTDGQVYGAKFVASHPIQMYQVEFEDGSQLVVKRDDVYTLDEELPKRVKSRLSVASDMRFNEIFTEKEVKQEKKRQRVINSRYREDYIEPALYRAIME
ALOX12 inh: inhibitors of human 12S-lipoxygenase ALOX12; AID 1671190; 580,000 tested, 1.1% active; purified 12hLO, xylenol orange hydroperoxide absorbance; P18054; Potency, µM (series often up to 108 µM), without a hit: top-dose activity change, negative = inhibition, hits mostly inhibitors; also: % is scaled to controls: 0 for no effect and ±100 for the full control effect
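Hydroperoxide product was detected by ferrous iron/xylenol orange as the 573 to 405 nm absorbance ratio. Arachidonic acid at 40 uM (final) was turned over for 30 min at room temperature by 150 nM human 12hLO, pH 7.0 Hepes buffer, after 15 min compound preincubation.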
BAZ2B inh: BAZ2B (human) inhibition; Q9UIF8; AlphaScreen BAZ2B-H3K14Ac peptide displacement; Potency, µM (doses to about 114 µM), without a hit: at the top dose activity change, negative = inhibition, hits mostly inhibitors; 360,000 tested, 4.4% active; also: % is scaled to controls: 0 for no effect and ±100 for the full control effect; nearly all actives have a fitted effect of over 60% in size
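Multi-concentration screen (max 110 uM) measuring displacement of acetylated histone H3 peptide from BAZ2B by AlphaScreen, using 50 nM protein, 50 nM peptide and 10 ug/mL streptavidin donor plus Ni-chelate acceptor beads.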
* marks the source's active call; other numbers are inactive results; ? = inconclusive; . = no result given; [ ] = dose if it differs, or a comment. Calls follow the shape of the dose curve; as a rule, active = well fitted curve in the direction sought with a large enough effect; inconclusive = small, poorly fitted or top-dose-only effect, or another doubt; inactive = no such curve, though single readings can be large; an effect the other way counts as inactive or inconclusive. Potency is read from the fitted curve at half-maximal effect.

SMILES	G9a block	HP1b binding inh	Sfp inh	JMJD2A Tudor	ALOX12 inh	BAZ2B inh
Cc1cc(C)n(-c2nnc(C)c(=O)[nH]2)n1	2µM*	20%	63µM*	1µM*	-6%	7.1µM*
CC1=NN(C(N)=S)C(=O)C1N=Nc1c(Cl)cc([N+](=O)[O-])cc1Cl (stereo not drawn)	25µM*	?	-1%	28µM*	?	40µM*
CCC(C)NC(=O)CN1C(=O)C(c2ccccc2)=NC1(C)C (stereo not drawn)	.	.	.	.	2%	.
COCCNC(=O)[C@@H]1Cc2cn(Cc3ccncc3)c3cccc(c23)[C@H](CC(C)C)N1	.	.	.	.	25%[176 µM]	.
Cc1cc(C)cc(N2Cc3ccccc3C2)c1	10µM*	35%	11%	-24%	3%[57.4 µM]	-6%
S=c1[nH]nc(C2CCCCC2)n1/N=C/c1ccccc1Cl	2.2µM*	?	63µM*	22µM*	?	?
O=C(CSc1n[nH]c(-c2ccccc2F)n1)Nc1ccc2c(c1)OCCCO2	.	.	.	.	-6%	.
COCCNC(=O)Cn1cc(C(=S)N2CCCCC2)c2ccccc21	.	28%	-25%	-18%	-13%	?
COCCCNC(=O)CCC[C@@H]1[C@H]2CCCN3CCC[C@@H](CN1C(=O)c1ccccc1)[C@@H]23	.	.	.	.	55%	.
O=C1NCCCCCCN(Cc2ccncc2)[C@@H]2CN(C3CCOCC3)CC[C@H]12	.	.	.	.	132%	.
COc1ccc(CNC[C@@H](CCCCN(C)Cc2ccc(OC)cc2)N2C[C@H](c3ccccc3)N(CCc3ccc(Cl)c(Cl)c3)C(=O)C2=O)cc1	?	-9%	28µM*	40µM*	.	?
CCc1ccc(NC(=O)c2ccc(Cn3nc(N4CCN(c5ccccc5)CC4)ccc3=O)o2)cc1	?	2%	.	?	?	50µM*
Cc1noc(C)c1-c1cc2c(cc(-c3ccccc3)n2C)c(-c2ccnn2C)n1	.	.	.	.	-7%[176 µM]	.
O=c1c2cnc3nc(C(F)(F)F)nn3c2ccn1-c1cc(Cl)ccc1Cl	.	.	.	.	-21%	.
COc1ccc(-n2nc(C3CCCN(C(=O)c4ccc(C(F)(F)F)cc4)C3)[nH]c2=O)cc1 (stereo not drawn)	.	.	.	.	12%	.
COc1ccc(Cn2c(=O)[nH]c3cc(C(=O)Nc4ccc(N5CCN(C)CC5)cc4)ccc32)cc1	45µM*	-38%	-6%	?	-5%	?
COc1ccc(S(=O)(=O)Nc2c(O)ccc3ccccc23)cc1OC	.	71µM*	.	79µM*	?	.
CCc1cc(=O)oc2c(C)c(OCC(=O)NCCCN(C)C)ccc12	.	.	.	.	-9%	.
O=C(CNCC1CCCO1)Nc1ccc([N+](=O)[O-])cc1C(=O)Nc1ccccc1F (stereo not drawn)	-37%	25%	-6%	0%[11.4 µM]	-6%	?
Cc1ccccc1C(=O)NC(=S)NCCC1=CCCCC1	54%	22%	12%	15%	22µM*	7%
COc1ccc(C)cc1Nc1nc(-c2c[nH]c3ccccc23)cs1	3.2µM*	-24%[57 µM]	28µM*	?	?	50µM*
Cc1ccccc1N=Nc1c(O)[nH]c2ccccc12	.	-5%	.	?	0%	.
Cc1ccc(C(=O)NC2CCCN(c3cc(-c4ccccc4)[nH]n3)C2)s1 (stereo not drawn)	.	.	.	.	17%	.
O=C(CSc1n[nH]c(-c2ccccc2)n1)c1cc(F)ccc1F	.	.	.	.	-20%	.
CCNc1ccc(Br)cc(C(=O)/C=C/c2ccc3c(c2)OCO3)c1=O	.	20µM*	-81%	45µM*	3.2µM*	22µM*
SMILES	G9a block	HP1b binding inh	Sfp inh	JMJD2A Tudor	ALOX12 inh	BAZ2B inh
COc1cc(C)ccc1OCCCCN1CC(C)OC(C)C1 (stereo not drawn)	8.9µM*	?	-20%	35µM*	?	50µM*
N#CC1=C2SCN(C3CCCCC3)CN2C(=O)CC1c1c(F)cccc1Cl (stereo not drawn)	2.8µM*	?	.	22µM*	?	.
COc1ccc(C)cc1Nc1nc(N)c2cc(OC)c(OC)cc2n1	?	31%	-8%	?	3%	?
CN(C)c1ccc(CNC(=O)CCCN2C(=O)c3cccnc3Oc3ccc(Cl)cc32)cc1	11µM*	8%	.	?	?	?
C#CCOCCOCCOCCNc1nc(N2CCN(C(=O)CCCCCCCCCCNC(=O)[C@H]([C@@H](C)CC)n3cc(CCCCN=C(N)N)nn3)CC2)nc(N2CCN(C(=O)CCCCCCCCCCNC(=O)[C@@H]([C@H](C)O)n3cc(C)nn3)CC2)n1	12%[2.33 µM]	?	.	56µM*	.	?
O=C(Nn1c(-c2ccncc2)nc2ccccc2c1=O)c1ccccc1Br	50µM*	10%	15%	-13%	2%	-4%
CS(=O)(=O)Nc1cccc(-c2nccc(NCc3cccs3)n2)c1	22%[0.501 µM]	.	-4%	.	?	.
CCC1=NN2C(=N)/C(=C\c3ccc(SCc4ccco4)o3)C(=O)N=C2S1	7.1µM*	-15%	45µM*	?	?	50µM*
COc1ccccc1CN1C(=O)O[C@@H]2CN(c3nc(C)cc(C)n3)C[C@@H]21	.	.	.	.	24%	.
COc1ccc(C(=O)COC(=O)C2(c3ccccc3)CCCC2)cc1F	.	.	.	.	-4%	.
N#CC1=C2C=CC=CN2CC1=O	4µM*	-23%	?	8.9µM*	?	50µM*
CCN(CC)c1ccc(NC(=O)/C=C\c2ccccc2Cl)cc1	3.5µM*	-12%	-4%	?	?	?
Cc1ccc(S(=O)(=O)N2CCCCC2)cc1NC(=O)CNc1ccc(C(F)(F)F)cc1	56µM*	7%	.	-27%	-14%	7%
COc1ccc(CNC(=O)c2cnc(C)cn2)cc1	-2%[59 µM]	17%	15%	-30%	21%	50µM*
Cc1ccc(C)c(N/C(N)=N/c2nc(C)cc(C)n2)c1	29%[0.501 µM]	31%	-9%	-4%	-3%	-33%
Cc1ccc(-c2cc(C(F)(F)F)n3nc(C)c(Cl)c3n2)cc1	.	.	.	.	5%	.
CCN(CC)c1ccc(N)cc1S(=O)(=O)Nc1ccc(OC)cc1	?	?	-25%	-25%	-7%	?
CC(C)(C)c1ccc(-c2nnc(SCc3nc4ccccc4o3)o2)cc1	.	.	.	.	56%	.
Cc1ccc(-n2c(-c3ccccc3)cc(=O)nc2C)cc1	36%[12.7 µM]	23%	7%	-20%	9%	-4%
